The list is not random: actives were taken first. Their share in the collection is about 2.3%.
POLH inh – DNA polymerase eta (human) inhibition | recombinant Pol eta, fluorescent DNA replication assay | Potency, µM (top dose mostly 114 µM), for inactives: at the highest dose activity change, negative = inhibition, hits mostly inhibitors | actives 1.2% (n = 390,000); further: on the % scale 0 is the no-effect control and ±100 the full control effect
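Pol eta (10 nM) was preincubated with compounds for 15 min at room temperature, after which fluorescent replication substrate (50 nM final) was added to start the reaction. Fluorescence was read kinetically at 0 and 10 min.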
POLK inh – blocks human DNA polymerase kappa activity. purified Pol kappa, fluorescent DNA synthesis assay, 10 min. Potency, µM (doses to about 107 µM), inactives show at the top dose activity, negative = inhibition, actives largely listed as inhibitors. actives 0.53% (n = 400,000). Q9UBT6; further: on the % scale 0 is the no-effect control and ±100 the full control effect
Target sequence (Q9UBT6 whole entry, looked up): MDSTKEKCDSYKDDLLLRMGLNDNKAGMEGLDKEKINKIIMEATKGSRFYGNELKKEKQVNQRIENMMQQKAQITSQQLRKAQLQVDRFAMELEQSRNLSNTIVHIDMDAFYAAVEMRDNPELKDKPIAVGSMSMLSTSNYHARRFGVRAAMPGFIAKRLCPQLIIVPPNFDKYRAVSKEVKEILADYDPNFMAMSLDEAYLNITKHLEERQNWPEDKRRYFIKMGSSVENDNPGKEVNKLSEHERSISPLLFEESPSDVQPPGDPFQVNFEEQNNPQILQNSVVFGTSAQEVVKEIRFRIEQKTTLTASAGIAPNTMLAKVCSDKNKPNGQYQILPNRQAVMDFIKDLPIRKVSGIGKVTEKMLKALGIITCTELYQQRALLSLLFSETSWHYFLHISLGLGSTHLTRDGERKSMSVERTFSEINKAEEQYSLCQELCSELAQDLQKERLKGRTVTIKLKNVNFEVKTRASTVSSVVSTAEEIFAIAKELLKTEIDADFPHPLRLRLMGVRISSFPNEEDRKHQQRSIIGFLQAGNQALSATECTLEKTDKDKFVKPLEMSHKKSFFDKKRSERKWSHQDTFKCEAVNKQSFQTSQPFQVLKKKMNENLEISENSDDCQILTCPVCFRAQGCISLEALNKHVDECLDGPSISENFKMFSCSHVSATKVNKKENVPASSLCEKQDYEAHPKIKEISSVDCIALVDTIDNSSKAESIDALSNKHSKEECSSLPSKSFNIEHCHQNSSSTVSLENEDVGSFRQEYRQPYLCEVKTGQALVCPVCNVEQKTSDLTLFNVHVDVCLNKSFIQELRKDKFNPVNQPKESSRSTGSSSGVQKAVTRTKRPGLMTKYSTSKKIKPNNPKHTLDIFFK
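Kinetic fluorescence readout at 0 and 10 min followed reaction start with substrate at 50 nM final. Beforehand, enzyme (10 nM Pol kappa) stood 15 min with compound at room temperature; buffer-only wells were negative controls.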
POLI inh – inhibitors of human DNA polymerase iota. AID 588590. Pol iota fluorescent replication assay, 10 min. actives 1% (n = 390,000). Potency, µM (top dose mostly 115 µM), without a hit: at the top dose activity, negative = inhibition, usual class: inhibitors
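Pol iota at 10 nM preincubated 15 min with compounds at room temperature; reaction started with fluorescent substrate, 50 nM final. Fluorescence read kinetically at 0 and 10 min; buffer-only wells as negative control.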
WRN inhibitor – blocks human WRN helicase; actives 0.46% (n = 360,000); AID 651768; Q14191; WRN helicase unwinding, fluorescent forked duplex, kinetic; Potency, µM (doses to about 114 µM), inactives show at the highest dose activity change, negative = inhibition, usual class: inhibitors; further: on the % scale 0 is the no-effect control and ±100 the full control effect; nearly all actives have a fitted effect of over 55% in size
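Primary qHTS, 1536-well format. 20 nM WRN + compound, 15 min RT; start with 100 nM forked fluorophore/quencher duplex, 2 mM ATP (final); kinetic read ex 525/em 598 nm.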
POLB inh – inhibitors of human DNA polymerase beta; P06746; Pol beta primer extension/strand displacement, fluorescence kinetic; Potency, µM (titrated, usually from 114 µM), for inactives: at the top dose activity change, negative = inhibition, actives largely listed as inhibitors; actives 1.3% (n = 340,000); further: on the % scale 0 is the no-effect control and ±100 the full control effect
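Values derive from four-parameter Hill fits of normalized kinetic data: reads at 0 and 10 min following addition of 50 nM substrate to 10 nM Pol beta preincubated 15 min with compound.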
* hit, by the source's call; ? = inconclusive; / = no result given; ! = repeats disagree; [ ] = remark or other dose. The call rests on the fitted dose curve; in most records, active means well fitted curve in the direction sought with a large enough effect; inconclusive means small, poorly fitted or top-dose-only effect, or another doubt; inactive means no such curve, though single readings can be large; an effect the other way counts as inactive or inconclusive. Potency means the concentration at half of the fitted maximal effect.

SMILES	POLH inh	POLK inh	POLI inh	WRN inhibitor	POLB inh
O=C(COC(=O)c1cc(-c2cccs2)nc2ccccc12)NCc1ccco1	11.2µM*	89.1µM*	?	?	22.4µM*
CCS(=O)(=O)N1Cc2ccccc2CC1C(=O)Nc1cc(S(C)(=O)=O)ccc1Cl (stereo unspecified)	?	?	35.5µM*	-8.2%[11.6 µM]	-11.4%
Brc1cccc[n+]1Cc1ccccc1C[n+]1ccccc1Br	/	-3.4%	-3.9%	/	/
CCc1cc(=O)oc2c(CN3CCN(C)CC3)c(O)c(Cl)cc12	-4.7%	-15.7%	14.4%	-9.9%	3.1%
Cn1cc(C(=O)NCCN2CCN(c3cccc(Cl)c3)CC2)c2c3ccccc3n(C)c2c1=O	?	?	100µM*	-9.9%	18.5%
Cn1c2ccccc2c2c(C(=O)N3CCN(c4cccc(Cl)c4)CC3)cn(C3CCCCC3)c(=O)c21	-13.4%	21.8%	23.2%	/	-0.7%
CN(CC(=O)Nc1ccccc1Cl)C(=O)COC(=O)c1cccs1	-16.7%	-14.0%	3.1%	-16.6%	/
O=C(O)c1ccccc1N/N=C/C1=C(N2CCOCC2)C(=C\c2ccccc2)/CC1	44.7µM*	?	14.1µM*	?	?
Fc1ccccc1N1CCN(C(c2ccncc2)c2nnnn2C2CCCC2)CC1 (stereo unspecified)	-12.5%	-5.1%	79.4µM*	-3.4%	4.2%
O=C(O)c1ccccc1C(=O)c1ccc(Sc2ccc(Cl)cc2)c([N+](=O)[O-])c1	-14.0%	0.0%	14.6%	0.9%	79.4µM*
Cc1cc(=O)[nH]c(SCC(=O)Nc2nc3ccccc3s2)n1	1.4%	-4.2%	-13.9%	17.7%	10.2%
CC(C)C(C(=O)O)N1C(=O)/C(=C/c2cccn2C)SC1=S (stereo unspecified)	-22.3%	-5.8%	137.8%	-1.2%	22.7%
CCCc1cc(C(=O)N2CCN(C(c3ccccc3)c3ccccc3)CC2)no1	?	89.1µM*	?	-7.4%[57.1 µM]	-19.3%
Cc1ccc(S(=O)(=O)N2CCN(c3nc(-c4cccs4)nc4ncccc34)CC2)cc1	/	0.9%	12.8%	/	/
Cc1nc2ccc(-c3nc4ccccc4[nH]3)cc2[nH]1	-3.9%	-36.6%	?	-11.4%	12.6µM*
Cc1ccc(-c2c(C#N)c(N)n3c(nc4ccccc43)c2C#N)cc1	?	-10.5%	?	-25.9%	-9.8%
CCN(CC)C1=CC2=CC(=C(C#N)C#N)CCC2CC1 (stereo unspecified)	-15.0%	-24.6%	?	-34.2%[57.1 µM]	3.1%
Cc1ccc(NC(=O)CN2C(=O)CCc3ccccc32)cc1C	0.4%	-38.8%	?	/	22.4µM*
C/C(CC(=O)Nc1ccc2ccccc2c1)=N\NC(=O)c1ccc(O)c(O)c1	?	79.4µM*	?	-9.4%[11.6 µM]	3.55µM*
O=C(CCCN1C(=O)/C(=C/c2ccccc2)SC1=S)Nc1ccc(C(=O)O)c(O)c1	-5.1%	-1.3%	3.9%	-0.7%	-18.4%
N#C/C(=C(/O)CCl)c1nc2c(s1)CCc1ccccc1-2	35.5µM*	-26.7%	?	?	?
CCCCn1c(N)c(N(CCC(C)C)C(=O)c2cc(Cl)nc3ccccc23)c(=O)[nH]c1=O	1.0%	-8.0%	8.8%	-2.1%	/
O=C(O)/C=C/C(=O)c1ccc(O)cc1	3.3%	-19.5%	17.8µM*	-4.4%[11.6 µM]	0.3%
Cc1c(C)c2ccc(O[C@@H]3O[C@H](CO)[C@H](O)[C@H](O)[C@H]3O)cc2oc1=O	-10.6%	14.9%	-4.6%	3.8%	6.2%
Cc1ccc(C)c(SCC(=O)OC/C(O)=C(\C#N)c2nc3ccccc3[nH]2)c1	44.7µM*	-28.2%	?	-18.2%[57.1 µM]	?
SMILES	POLH inh	POLK inh	POLI inh	WRN inhibitor	POLB inh
O=S(=O)(NCc1cccs1)c1ccc(Cl)s1	-0.3%	-7.6%	-2.4%	0.9%	6.1%
COc1cccc(/C=C2\Oc3cc(OCC(=O)N4CCC[C@H]4C(=O)O)ccc3C2=O)c1	44.7µM*	-3.8%	1.4%	-9.9%[11.6 µM]	-1.8%
O=C(COC(=O)c1ccco1)Nc1nc2c(F)c(F)c(F)cc2s1	?	-19.7%	?	-14.6%	50.1µM*
O=S(=O)(Nc1nc2n(n1)C(c1ccc(F)cc1)C=C(c1ccccc1)N2)c1ccc(Cl)cc1 (stereo unspecified)	?	-11.4%	22.4%	/	-16.3%
CN(C)c1ccc(-c2nccc(Nc3ccc(F)cc3)n2)cc1	/	-8.2%[60.1 µM]	/	/	/
CN1CCc2nc3sc(C(=O)c4ccc(F)cc4)c(N)c3cc2C1	-18.7%	2.0%	24.7%	/	12.8%
CSc1ccc(C(c2c(C)[nH][nH]c2=O)c2c(C)[nH][nH]c2=O)cc1	-4.1%	-11.7%	?	8.4%[57.1 µM]	15.6%
CCCN1C(=O)/C(=C/c2c(NCCCOC(C)C)nc3c(C)cccn3c2=O)SC1=S	-20.3%	-8.0%	-7.2%	?	-11.9%
COc1cc(C(=O)Nc2ccc3c(c2)C(=O)c2ccccc2C3=O)cc(OC)c1OC	?	-8.6%	23.5%	-13.0%	?
C=CCn1c(SCc2nc3sc(C(=O)O)c(C)c3c(=O)[nH]2)nnc1-c1ccccc1	31.6µM*	-37.3%	?	-35.4%[57.1 µM]	-0.2%
Cc1nn(-c2ccccn2)c2c1-c1nc(N)sc1CC2	/	-21.8%	3.16µM*	/	/
Cc1csc[n+]1CC(=O)c1ccc(I)cc1	/	-15.6%	-0.3%	/	/
CCOC(=O)Cc1cc(=O)n2[nH]c(-c3ccccc3)c(-c3ccccc3)c2n1	79.4µM*	79.4µM*	?	?	14.1µM*
Cc1ccc(SCc2ccc(C(=O)NCc3ccncc3)cc2)cc1	?	-2.4%	28.2µM*	-7.9%[11.6 µM]	?
O=c1[nH]c(O)c(/C=C2\C=Nc3ccc(Br)cc32)[nH]1	?	-13.0%	26.4%	-11.8%	20µM*
CC[n+]1c(/C=C/N(C)c2ccccc2)oc2ccc(Cl)cc21	-17.0%	-26.3%	3.5%	-9.7%	-11.4%
Cc1cccc(C)c1Nc1nnc(SC/C(O)=C(\C#N)c2nc3ccccc3[nH]2)s1	17.8µM*	-16.3%	-8.0%	-29.4%	?

Bioassay records: PubChem, National Center for Advancing Translational Sciences (NCATS)
